Sampled rows, rich in hits. Any-hit rate of the full collection: about 7%.
ATXN2 expr inh = inhibitors of ATXN2 expression. 360,000 compounds, 0.72% hits. Potency, µM (top dose mostly 57 µM), for the others: at the highest dose activity change, negative = inhibition, most hits filed as inhibitors. HEK-293 ATXN2-luciferase reporter, luminescence, 24 h. AID 1745845; further: potency means the concentration at half of the fitted maximal effect; on the % scale 0 is the no-effect control and ±100 the full control effect; nearly all actives have a fitted effect of over 55% in size
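ATXN2-luciferase reporter cells (luciferase flanked by upstream and downstream ATXN2 gene portions) were treated 24 h at 37 °C with compounds at up to 57 uM. SteadyGlo luminescence gave expression; GF-AFC fluorescence gave viability.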
a7 integrin act = activators of alpha7 integrin expression for muscular dystrophy; alpha7betagal myoblasts, beta-gal FDG fluorescence, 48 h; Potency, µM (titrated, usually from 38.3 µM), without a hit: top-dose activation, actives largely listed as activators; 350,000 compounds, 0.064% hits; AID 624291;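 further: potency means the concentration at half of the fitted maximal effect; 100% = response of the positive control SU9516; nearly all actives have a fitted effect of over 60% in size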
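alpha7betagal+/- myoblasts (passage 13, 250/well) treated 48 h at 37C with compounds at 1:260 dilution of DMSO stock. Lysed, then beta-galactosidase activity read as FDG fluorescence (ex 480/em 540) after 30 min, with pre-read for autofluorescence.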
S2 tox = viability counter-screen for ATXN expression inhibitors | Potency, µM (highest dose often 56.7 µM), actives largely listed as cytotoxic | S2 cells (HEK-293 line with an ATXN2-luciferase reporter) viability, CellTiter-Fluor protease fluorescence, 24 h | AID 651635 | 400,000 compounds, 0.49% hits; further: potency means the concentration at half of the fitted maximal effect; nearly all actives have a fitted effect of over 40% in size
D3 antag = D3 dopamine receptor (human) antagonism | D3R cells, DiscoveRx beta-arrestin luminescence, antagonist mode; stronger effect = lower value | P35462 | 360,000 compounds, 2.5% hits | AID 652054 | max response, negative = inhibition, %; in the data active means max response below about -50%; inconclusive means no clear call, values can overlap the other calls; further: on the % scale 0 is the no-effect control and ±100 the full control effect
Target sequence (P35462 whole entry, looked up): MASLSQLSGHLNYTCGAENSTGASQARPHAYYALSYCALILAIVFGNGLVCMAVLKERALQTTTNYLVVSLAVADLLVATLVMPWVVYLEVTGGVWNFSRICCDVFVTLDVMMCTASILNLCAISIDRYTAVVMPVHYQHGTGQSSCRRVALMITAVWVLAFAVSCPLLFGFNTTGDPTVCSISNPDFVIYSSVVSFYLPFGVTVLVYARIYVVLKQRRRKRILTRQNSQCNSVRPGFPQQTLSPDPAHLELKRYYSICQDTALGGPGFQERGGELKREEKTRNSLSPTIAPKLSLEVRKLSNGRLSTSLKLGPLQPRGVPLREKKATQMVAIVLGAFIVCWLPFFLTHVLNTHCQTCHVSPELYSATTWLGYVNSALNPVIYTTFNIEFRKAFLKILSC
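Cells expressing the human receptor were seeded at 1500 cells/well, incubated overnight at 37 degrees C in 5% CO2, then exposed to library compounds with dopamine controls for 90 minutes at 37 degrees C before luminescent detection.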
IL-1B inflam inh = blocks inflammasome-driven IL-1 beta release; activity change, % at 57.5 µM; THP-1 LPS/ATP IL-1B secretion, AlphaLISA, 16 h; stronger effect = lower value; 360,000 compounds, 4.7% hits; in the data active means activity change below about -50%; inconclusive means mostly about -30% to -49%; further: on the % scale 0 is the no-effect control and ±100 the full control effect
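THP-1 cells pretreated 1 hr with compounds (up to 57.5 uM final), then stimulated with LPS (250 ng/mL final) plus ATP (1.25 mM final); secreted IL-1B measured by AlphaLISA after 16 hr, decreased signal indicating inhibition.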
D3 ag = activates the human D3 dopamine receptor; P35462; D3R DiscoveRx beta-arrestin cells, luminescence, 90 min; max activation, %; 410,000 compounds, 0.58% hits; in the data active means max activation above about 30%; further: 0% is about no effect
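Cells at 1500/well, incubated overnight, then treated with pinned compounds (dopamine as control) for 90 min at 37 degrees C. DiscoveRx reagent added for 30 - 60 minutes at room temperature; luminescence read.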
An asterisk follows results filed as active; [ ] = another dose, or the depositor's remark. Unless noted, the call rests on the fitted dose curve; in most records, active means well fitted curve in the direction sought with a large enough effect; inconclusive means small, poorly fitted or top-dose-only effect, or another doubt; inactive means no such curve, though single readings can be large; an effect the other way counts as inactive or inconclusive.

What do the screens show for `Cc1ccc(-c2nnc(N3CCCCC3)c3ccccc23)cc1S(=O)(=O)N1CCN(C)CC1`?
ATXN2 expr inh: -7%; a7 integrin act: -12%; S2 tox: inactive; D3 antag: -83*; IL-1B inflam inh: -12; D3 ag: -18

What do the screens show for `Cc1cc(C)nc(Nc2ncc(O)n2-c2ccc(Br)cc2)n1`?
ATXN2 expr inh: -8%[11.3 µM]; a7 integrin act: 25%; S2 tox: inactive; D3 antag: -20; IL-1B inflam inh: -8; D3 ag: -3

What do the screens show for `Cc1ccc2c(c1)[nH]c1c(=O)n(CCN3CCNCC3)cnc12`?
ATXN2 expr inh: 1%; a7 integrin act: 10%; S2 tox: inactive; D3 antag: -5; IL-1B inflam inh: 22; D3 ag: -10

What do the screens show for `O=C(O)COc1ccccc1/C=N/NC(=O)c1cc(-c2ccc(Cl)cc2)nc2ccccc12`?
ATXN2 expr inh: -34%; a7 integrin act: 23%; S2 tox: inactive; D3 antag: -23; IL-1B inflam inh: 0; D3 ag: -13

How did Cc1cccc(NC(=O)Nc2ccc3c(c2)N(C)C(=O)CS3)n1 do in these assays?
ATXN2 expr inh: 18%; a7 integrin act: 42%; S2 tox: inactive; D3 antag: 4; IL-1B inflam inh: -56*; D3 ag: -1

What do the screens show for `COc1cnc(-c2ccccn2)nc1Sc1ccc(C)cc1`?
ATXN2 expr inh: inconclusive; a7 integrin act: -44%; S2 tox: inconclusive; D3 antag: -3; IL-1B inflam inh: 27; D3 ag: -8

Results for CCCCOc1ccc(C(=O)C(CN2CCOCC2)c2ccccc2)cc1 (stereo not given) ?
ATXN2 expr inh: inconclusive; a7 integrin act: -57%; D3 antag: -54*; IL-1B inflam inh: -98*; D3 ag: -2

Results for O=C(O)c1cccc(Nc2ccc([N+](=O)[O-])c3nonc23)c1 ?
ATXN2 expr inh: 5%; a7 integrin act: -5%; S2 tox: 16µM*; D3 antag: -57*; IL-1B inflam inh: 3; D3 ag: -14

What do the screens show for `O=C(Nc1cc(Cl)ncn1)c1ccccc1`?
ATXN2 expr inh: 8%; a7 integrin act: -34%; S2 tox: inactive; D3 antag: 4; IL-1B inflam inh: -63*; D3 ag: 8

What do the screens show for `COc1cc(-n2nc(C)c3c2OC(N)=C(C#N)C3c2ccccc2)c(Cl)c(Br)c1O` (stereo not given)?
ATXN2 expr inh: -9%; a7 integrin act: 20%; S2 tox: 14µM*; D3 antag: -21; IL-1B inflam inh: 20; D3 ag: -1

Results for Cc1cc(N2CCN(c3ccccc3)CC2)nc(-n2nc(C)cc2C)n1 ?
ATXN2 expr inh: inconclusive; a7 integrin act: -22%; S2 tox: inactive; D3 antag: -86*; IL-1B inflam inh: -8; D3 ag: -25

How did Cc1cc(C(=O)N/N=C/c2ccc3c(c2)OCO3)c(C)n1-c1ccc(F)cc1 do in these assays?
ATXN2 expr inh: 6%; a7 integrin act: -20%; S2 tox: inactive; D3 antag: 6; IL-1B inflam inh: -9; D3 ag: 6

What do the screens show for `Cc1ccc(-c2c(C(=O)Nc3ccccc3F)oc(=O)c3ccccc23)cc1`?
ATXN2 expr inh: 2%; S2 tox: inactive; D3 ag: 1

Results for Cc1ccc(CNc2nc(CN3CCN(C=O)CC3)nc3ccccc23)o1 ?
S2 tox: inactive

What do the screens show for `COC1=C(Br)C(=O)c2ncccc2C1=O`?
ATXN2 expr inh: 15µM*; a7 integrin act: -48%; S2 tox: 24µM*; D3 antag: inconclusive; IL-1B inflam inh: -14; D3 ag: -28

What do the screens show for `Cc1ccc(C)c(NCC(=O)NNC(=S)Nc2ccccc2)c1`?
ATXN2 expr inh: 0%; a7 integrin act: 25%; S2 tox: inactive; D3 antag: -2; IL-1B inflam inh: 15; D3 ag: 12

What do the screens show for `CCOC(=O)c1cc2c(s1)-c1c(C)cccc1OC2`?
ATXN2 expr inh: 14%; a7 integrin act: 9%; S2 tox: inactive; D3 antag: 8; IL-1B inflam inh: 5; D3 ag: -3

Results for O=C1OC(N2C(=O)CC[C@H]2C(=O)NCC2CCCO2)c2ccccc21 (stereo not given in full) ?
ATXN2 expr inh: 2%; a7 integrin act: -6%; S2 tox: inactive; D3 antag: -1; IL-1B inflam inh: 12; D3 ag: 12

How did Cc1ccc(C(NC(=O)C2CCN(CCOc3ccc(Cl)cc3)CC2)c2ccccn2)cc1 (stereo not given) do in these assays?
ATXN2 expr inh: 0%; S2 tox: inconclusive; D3 antag: -94*; IL-1B inflam inh: -70*; D3 ag: -12

What do the screens show for `O=C(NC(=S)Nc1ccccn1)c1cc(-c2ccccc2)nc2ccccc12`?
ATXN2 expr inh: -6%; a7 integrin act: 17%; S2 tox: inactive; D3 antag: -4; IL-1B inflam inh: 6; D3 ag: 2

Results for CCOC(=O)C1(Cc2cccc(F)c2)CCN(Cc2nc(CC)[nH]c2C)CC1 ?
ATXN2 expr inh: -18%; a7 integrin act: -33%; S2 tox: inactive; D3 antag: -12; IL-1B inflam inh: -55*; D3 ag: -1

Results for CCCS(=O)(=O)NC(=O)C1(C)CCN(C(=O)c2cc(C(C)(C)C)nn2C)C1 (stereo not given) ?
ATXN2 expr inh: 12%; S2 tox: inactive; D3 antag: 18; IL-1B inflam inh: -53*; D3 ag: 11

What do the screens show for `O=C(Nc1cccc(-c2cn3ccccc3n2)c1)c1cc2ccccc2oc1=O`?
ATXN2 expr inh: inconclusive; a7 integrin act: -56%; D3 antag: -19; IL-1B inflam inh: -80*; D3 ag: -13

What do the screens show for `COc1ccc(OC)c(NC(=O)C2CCN(Cc3cnn(-c4ccccc4)c3-n3cccc3)CC2)c1`?
ATXN2 expr inh: -15%; a7 integrin act: -48%; S2 tox: inactive; D3 antag: -65*; IL-1B inflam inh: -6; D3 ag: -10

What do the screens show for `CCOc1cc(/C=N/N=C(N)N)ccc1OCc1ccc(Cl)cc1`?
ATXN2 expr inh: inconclusive; a7 integrin act: -60%; S2 tox: 32µM*; D3 antag: 0; IL-1B inflam inh: -108*; D3 ag: -10

How did Cc1ccc(OCCCC(=O)N(C)CC(=O)Nc2ccccc2Br)cc1 do in these assays?
ATXN2 expr inh: inconclusive; a7 integrin act: -6%; S2 tox: inactive; D3 antag: 10; IL-1B inflam inh: -55*; D3 ag: 7
